In all, about 13,000 compounds went through this assay and about 3,200 (25%) showed an effect of 50% or more. This is one part of the list.

The experiment has as its system P. falciparum stage V gametocytes. Details: BacTiter-Glo ATP luminescence viability of purified stage V gametocytes in 384-well plates, per cent inhibition versus DMSO. The note with it: 48 h, 5 µM; inhibitor.
Broadly, the % Inhibition is the drop in the measured response relative to a control, in per cent. `CC(C)NCc1ccc(-c2ccc(-c3nc4cc(C(F)(F)F)ccc4[nH]3)s2)cc1.O=C(O)C(F)(F)F` [TCMDC-132745]: the “% Inhibition” value was -79.18%.

Regarding `Br.CC[C@H]1CN2CCc3cc(OC)c(OC)cc3[C@@H]2C[C@@H]1CC1=NCCc2c1[nH]c1ccc(OCc3ccccc3)cc21` [TCMDC-137627], the “% Inhibition” value was determined as 69.01%.

Consider `CN1CCN(c2ccnc3ccc(NC(=O)Cc4ccc(OCc5ccccc5)cc4)cc23)CC1` [TCMDC-139349], for which the “% Inhibition” value was 24.22%.

For `COc1ccc2c(c1)CCCC2NCCCCNC(=O)c1ccc(NC(=O)c2ccc(Cl)cc2)cc1` (centres unmarked) [TCMDC-138690], the “% Inhibition” value is reported as 6.749%.

With `Cc1ccc(Nc2nc(NN=Cc3ccc(-c4ccc([N+](=O)[O-])cc4)o3)nc(N3CCOCC3)n2)cc1Cl` [TCMDC-123853], the “% Inhibition” value worked out at 16.13%.

Consider `CN1CCC(N2CCN(Cc3cccc(-c4ccc(-c5nc6ccc(C(F)(F)F)cc6[nH]5)cc4)c3)CC2)CC1` [TCMDC-133842], for which the “% Inhibition” value is on record as 104%.

For the compound `CC(C)CN1CCCN(Cc2cccc(NC(=O)c3ccc(-c4ccccc4)cc3)c2)CC1` [TCMDC-141841], the “% Inhibition” value is -91.11%.

As for `CN1CCN(CC(=O)Nc2ccc(-c3cccc(-c4nc5ccc(C(F)(F)F)cc5[nH]4)c3)cc2)CC1` [TCMDC-136981], the “% Inhibition” value is listed as 72.32%.

On to `N#Cc1ccc(CNCCCCCCNCc2ccc(C#N)c3ccccc23)c2ccccc12` [TCMDC-137849], for which the “% Inhibition” value was found to be 40.84%.

`O=C(Nc1cccc(-c2ccc(-c3nc4cc(F)ccc4[nH]3)s2)c1)c1ccncc1` [TCMDC-136968]: the “% Inhibition” value was -9.65%.

`CCOc1cc(C(=O)NCCN(C(C)C)C(C)C)ccc1-c1nc2ccc(Cl)cc2[nH]1` [TCMDC-140910]: the “% Inhibition” value is on record as 18.37%.

With `CN1CCCC(CN2CCN(Cc3cccc(-c4ccc(-c5nc6ccccc6[nH]5)s4)c3)CC2)C1.O=C(O)C(F)(F)F` (centres unmarked) [TCMDC-133904], the “% Inhibition” value is on record as 49.15%.

Take `CC(C)CC(=O)N1CCNC[C@@H]1C(=O)NC1CC1` [TCMDC-141241]: the “% Inhibition” value is 28.73%.

For `Nc1nc2cccc3ccc4cccc1c4c32` [TCMDC-142055], the “% Inhibition” value worked out at 15.08%.

As to `COc1cc(C(=O)N2COCC(CCCN3CCC(N4CCCC4)CC3)(c3ccc(Cl)c(Cl)c3)C2)cc(OC)c1OC` (centres unmarked) [TCMDC-141758], the “% Inhibition” value is on record as 14.16%.

Consider `O=S(=O)(Nc1cccc(CCN2CCC(N3CCCCC3)CC2)c1)c1ccc(Cl)cc1` [TCMDC-134065], for which the “% Inhibition” value is reported as 22.65%.

For the compound `CN(C)C(=O)CC(=O)NCc1c(Cl)cccc1Cl` [TCMDC-131769], the “% Inhibition” value is on record as -6.865%.

Turning to `Cc1cc(N[C@@H](Cc2ccccc2)C(=O)NCCc2ccccc2)nc(NCCc2cccs2)n1` [TCMDC-134874], the “% Inhibition” value is 14.35%.

As to `COc1cc(CNCCCCCCNCc2cc(OC)c3ccccc3c2OC)c(OC)c2ccccc12` [TCMDC-137502], the “% Inhibition” value is given as 106.1%.

With `COc1ccc(CC(Cc2ccc(OC)cc2)NCC(O)c2cccc(Cl)c2)cc1` (centres unmarked) [TCMDC-131543], the “% Inhibition” value is 12.1%.

As for `Cc1cccc2nc(-c3cccc(-c4cccc(C(=O)NCc5nccn5C)c4)c3)[nH]c12` [TCMDC-132355], the “% Inhibition” value is -47.29%.

As to `CN(C)Cc1cccc(-c2ccc(NC(=O)c3ccc4c(=O)n(Cc5ccoc5)cnc4c3)cc2)c1` [TCMDC-132369], the “% Inhibition” value is reported as 14.65%.

Consider `O=C(Nc1cccc(-c2nc3ccccc3s2)c1)c1ccccc1[N+](=O)[O-]` [TCMDC-125736], for which the “% Inhibition” value is -19.42%.

`O=C(/C=C/c1ccc(Cl)c(Cl)c1)NCCCCCN1CCC(CCNC(=O)/C=C/c2ccccc2F)CC1` [TCMDC-140006]: the “% Inhibition” value was determined as -17.66%.

Turning to `CC(C)c1ccc(C(NC(=O)C2CCCCC2)c2ccc3cccnc3c2O)cc1` (centres unmarked) [TCMDC-125560], the “% Inhibition” value is given as 15.44%.

As for `Cc1ccc2nc(-c3ccccc3)cc(NN=Cc3cccnc3)c2c1` [TCMDC-142053], the “% Inhibition” value is -1.228%.

As to `N#Cc1cccc(Nc2nccc(NCC(O)c3ccccc3C(F)(F)F)n2)c1` (centres unmarked) [TCMDC-136576], the “% Inhibition” value was -28.54%.

Regarding `COc1cc(C(=O)Nc2cccc(-c3nc4ccccc4[nH]3)c2)cc(OC)c1OC` [TCMDC-125848], the “% Inhibition” value is reported as -4.164%.

Take `O=C1CCCN1CCCNCc1ccc(-c2cccc(-c3nc4ccc(C(F)(F)F)cc4[nH]3)c2)cc1` [TCMDC-132752]: the “% Inhibition” value is -22.52%.

With `COc1cc(CNCCCNc2nc3ncccc3[nH]2)c2[nH]cc(Br)c2c1` [TCMDC-140259], the “% Inhibition” value was determined as -28.64%.

`CC(=O)c1c(C)[nH]c(C(=O)Nc2ccc(-c3nc4ccc(C)cc4s3)cc2)c1C` [TCMDC-124493]: the “% Inhibition” value is given as 55.35%.

Take `CCCCCCCCNCc1c(O)ccc2ccccc12` [TCMDC-137606]: the “% Inhibition” value was 26.15%.

In the case of `CCC1CCCCN1S(=O)(=O)c1ccc(NC(=O)c2cc(C)on2)cc1` (centres unmarked) [TCMDC-124618], the “% Inhibition” value is on record as -16.01%.

For the compound `O=C(Cn1c(CCc2cccc(F)c2F)cc(=O)c2ccccc21)N(Cc1ccc(-c2ccc(C(F)(F)F)cc2)cc1)C1CCN(CCO)CC1` [TCMDC-141226], the “% Inhibition” value came to 84.4%.

Take `CCN(CC)CCNc1ccc(Nc2ccnc3cc4ccccc4cc23)cc1` [TCMDC-123498]: the “% Inhibition” value amounted to 93.37%.

Turning to `CCn1c(-c2nonc2N)nc2c(C#CC(C)(C)O)ncc(OCCNCCc3ccc(OC)cc3)c21` [TCMDC-136364], the “% Inhibition” value stood at 100.7%.

For the compound `O=C(/C=C/c1ccc(Cl)c(Cl)c1)NCCCCCN1CCC(NC(=O)NC2CCCCCC2)CC1` [TCMDC-135698], the “% Inhibition” value was determined as -24.64%.

In the case of `CC(CCCCOCCc1ccccc1)NCC(O)c1cc(Cl)c(N)c(Cl)c1` (stereo not drawn) [TCMDC-132072], the “% Inhibition” value was 16.2%.

With `O=C(Nc1ccc(Cl)c(Cl)c1)Nc1ccccc1N1CCNCC1` [TCMDC-133727], the “% Inhibition” value worked out at 92.01%.

In the case of `Cc1[nH]n(-c2cccc(C(F)(F)F)c2)c(=O)c1-c1ccc(Cl)cc1` [TCMDC-124050], the “% Inhibition” value was determined as 16.03%.

Regarding `CCc1ccc(NC(=O)N(CCCn2ccnc2)Cc2csc(-c3ccc(CNCc4ccccc4)cc3)n2)cc1` [TCMDC-141797], the “% Inhibition” value is on record as 5.722%.

As to `NC(=S)Cc1ccc2c(c1)OCO2` [TCMDC-137863], the “% Inhibition” value was found to be -6.254%.

`CCOC(=O)CCCOc1cc(Cc2cnc(N)nc2N)cc(OC)c1OC` [TCMDC-137356]: the “% Inhibition” value is 44.1%.

As to `CC1(C)N=C(N)N=C(N)N1OCc1ccc2c(c1)OCO2` [TCMDC-131581], the “% Inhibition” value was 47.46%.

As to `CNCCNCc1cccc(-c2ccc(-c3nc4c(C)cccc4[nH]3)cc2)c1` [TCMDC-132831], the “% Inhibition” value came out at 94.01%.

On to `COc1ccc2nccc([C@@H](O)CN3CCC(NCc4ccc(OC)c(NC(C)=O)c4)CC3)c2c1` [TCMDC-141564], for which the “% Inhibition” value is -24.43%.

Turning to `Cn1nccc1C(=O)NCCNCc1cccc(-c2ccc(-c3nc4ccccc4[nH]3)s2)c1.O=C(O)C(F)(F)F` [TCMDC-133003], the “% Inhibition” value is recorded as -10.06%.

Values taken from paper PMC4552634, “A New Set of Chemical Starting Points with Plasmodium falciparum Transmission-Blocking Potential for Antimalarial Drug Discovery” (PLoS ONE, 2015).
